A selection: hits, their analogues and other compounds. The true share with any hit is near 7.4%.
FXIa mix inh = FXIa protease inhibitors in compound pools, primary screen, biochemical, 10-compound mixtures; Coagulation factor XI (Homo sapiens), P03951; purified FXIa, fluorogenic substrate, pooled mixtures; inhibition, % at 5 µM; 62,000 tested, 0.19% active;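 further: each value is inhibition by a whole ten-compound pool holding the compound; 0% = enzyme with no mixture and 100% = wells lacking enzyme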
M1 ag = M1 muscarinic receptor agonists, primary screen, CHO-M1 cells, Fluo-4 calcium, agonist mode. B-score at 10 µM. AID 626, 2007. 64,000 tested, 3% active. Fluo-4 calcium fluorescence; hits give high values;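 active means fluorescence rise, raw or as B-score row- and column-corrected plate score, outside the 99.7% band of its plate's samples, either direction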
FXIIa inh mix = human factor XIIa inhibitors, primary screen, biochemical, pooled compound mixtures, fluorogenic substrate; Coagulation factor XII (Homo sapiens), P00748; purified FXIIa; inhibition, % at 5 µM; 62,000 tested, 0.2% active; AID 684, 2007;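 further: 0% = enzyme without compound and 100% = no enzyme blank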
DAT uptake mod = changed hDAT dopamine uptake under cocaine IC80, either direction, primary screen, cocaine antagonist project, cell-based, LLC-PK1 hDAT, [14C]-dopamine uptake, MLSMR; Sodium-dependent dopamine transporter (Homo sapiens), Q01959; LLC-PK1 hDAT cells, [14C]-dopamine uptake with cocaine IC80; actives deviate in either direction; B-score at 10 µM; 110,000 tested, 1.3% active;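 active means Z score or B-score, a plate-position-corrected score, falls beyond the plate's 99.7% confidence bounds, in either direction; inactive means both scores lie inside the 99.7% bounds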;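 further: scored against the spread of the other compound wells on the same plate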
M1 antagonist = antagonists of rat M1 muscarinic receptor | Muscarinic acetylcholine receptor M1 (Rattus norvegicus), P08482 | CHO-M1 cells, Fluo-4 calcium, ACh EC80 antagonist mode; hits give low values | B-score at 10 µM | 64,000 tested, 3.4% active;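 active means calcium fluorescence response, raw or row-and-column corrected B-score, differing from the plate sample mean either way at a set confidence level, mostly lower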
Target sequence (P08482 whole entry, looked up): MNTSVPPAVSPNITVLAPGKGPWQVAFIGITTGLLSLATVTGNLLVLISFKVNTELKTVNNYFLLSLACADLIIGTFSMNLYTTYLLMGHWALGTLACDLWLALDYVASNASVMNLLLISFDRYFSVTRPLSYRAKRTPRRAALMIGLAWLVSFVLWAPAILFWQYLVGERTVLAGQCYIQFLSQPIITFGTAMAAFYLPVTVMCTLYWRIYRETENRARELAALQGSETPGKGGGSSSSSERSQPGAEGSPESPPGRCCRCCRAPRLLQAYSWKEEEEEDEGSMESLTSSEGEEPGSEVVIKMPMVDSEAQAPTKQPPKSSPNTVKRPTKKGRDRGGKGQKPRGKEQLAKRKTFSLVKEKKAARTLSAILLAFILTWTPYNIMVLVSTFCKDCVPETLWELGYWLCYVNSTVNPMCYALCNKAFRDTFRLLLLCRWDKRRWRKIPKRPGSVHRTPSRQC
D1 mod = D1 CRE-luciferase signal change, two-sided – cell-based, HEK293 D1, dopamine EC30, D1 allosteric modulator project, primary screen | dopamine EC30 potentiation; actives deviate in either direction | B-score at 10 µM | 58,000 tested, 5.9% active;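 active means luminescence count or its row- and column-corrected plate score outside the 99.7% band of the plate's sample wells, on either side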
* marks the source's active call; other numbers are inactive results. Unless noted, no stated cut-off is given here; in the data, active means inhibition above about 20% (passing the limit was not always enough); inactive means the rest.

Screening CCC(=O)NC(=S)Nc1ccc(Cl)cn1 returned DAT uptake mod 2.2*.
OCCCc1nc2n(n1)C(c1cccs1)C=C(c1ccccc1)N2 (stereo not given) was read as FXIa mix inh 12, M1 ag 431*, FXIIa inh mix 7, DAT uptake mod 0.9, M1 antagonist -15* and D1 mod 0.3.
For COc1ccc(CC(=O)Nc2cccc(-c3nnc(-c4ccc(C)cc4)o3)c2)cc1OC the results were FXIa mix inh 0, M1 ag -0.72, FXIIa inh mix 4, DAT uptake mod 1.7, M1 antagonist -0.61 and D1 mod -0.17.
`Cc1ccc(C(=O)N2CCN(c3ccc(NC(=O)c4ccc(Br)o4)cc3)CC2)cc1` gave DAT uptake mod 0.0061.
`O=C(c1ccc(Cl)cc1)N1CCCCC(Sc2nnc(-c3ccc4c(c3)OCO4)o2)C1=O` (stereo not given) gave FXIa mix inh 11, M1 ag -0.0068, FXIIa inh mix 3, M1 antagonist -0.0053 and D1 mod -10*.
Screening COc1ccc2nc(SCC(=O)NC(C)(C)C)[nH]c2c1 returned FXIa mix inh 4, M1 ag -0.17, FXIIa inh mix 1, DAT uptake mod 0.0081, M1 antagonist -0.014 and D1 mod -2.1*.
Screening C=CCO/N=C(/C)c1c(O)c(CC)c(-c2ccccc2)n(-c2ccccc2)c1=O returned DAT uptake mod 2.9*.
Screening COc1ccc(C(=O)N2CCCC(c3nc(-c4cccs4)no3)C2)cc1 (stereo not given) returned FXIa mix inh 5, M1 ag -1.2, FXIIa inh mix 8, DAT uptake mod 0.34, M1 antagonist -0.22 and D1 mod 0.18.
CN1CCc2c(sc3c2C(=O)NC(/C=C/c2ccco2)N3)C1 (stereo not given) was read as M1 ag -1.3, DAT uptake mod -0.84, M1 antagonist 0.89 and D1 mod -0.052.
Screening Cc1cc2n(n1)C(c1ccc(O)cc1)Nc1ccccc1-2 (stereo not given) returned FXIa mix inh -34, M1 ag 0.072, FXIIa inh mix 7, DAT uptake mod 1.4, M1 antagonist 0.18 and D1 mod 0.0061.
Screening c1ccc(C2=Nn3c(nnc3-c3cc(-c4ccccc4)n[nH]3)SC2)cc1 returned FXIa mix inh 5, M1 ag -0.93, FXIIa inh mix 9, DAT uptake mod -0.64, M1 antagonist 0.053 and D1 mod 1.7.
For Cc1ccccc1NC(=O)c1ccc(CN2CCC(Cc3ccccc3)CC2)cc1 the results were DAT uptake mod -3.7*.
For COc1ccc(-c2onc3ccc(Cl)cc23)cc1OC the results were FXIa mix inh 10, M1 ag 1.7, FXIIa inh mix 6, M1 antagonist 0.26 and D1 mod 13*.
Screening N#CCSC1=Nc2ccccc2C2=NC(CCC(=O)N3CCN(c4ccccc4)CC3)C(=O)N12 (stereo not given) returned FXIa mix inh 5, M1 ag 1.5, FXIIa inh mix 14, DAT uptake mod 0.46, M1 antagonist -0.51 and D1 mod -0.25.
Cc1ccc(C(=O)CSc2nc(N)cc(=O)[nH]2)cc1 was read as FXIa mix inh 4, M1 ag -0.34, FXIIa inh mix -48, DAT uptake mod 2.1 and M1 antagonist 0.45.
`O=C(/C=C\Nc1ccccn1)c1ccccc1` gave FXIa mix inh 13, M1 ag 0.069, FXIIa inh mix 10, DAT uptake mod 0.2, M1 antagonist -0.49 and D1 mod -6.9*.
`CCOC(=O)c1cccc(NC(=O)CSc2nnc(C)n2Cc2ccccc2)c1` gave FXIa mix inh 0, M1 ag 0.018, FXIIa inh mix 3, DAT uptake mod 3.3*, M1 antagonist 0.79 and D1 mod 0.42.
For N#Cc1c(N)nc2c(c1-c1ccccc1)CCCC2 the results were FXIa mix inh -3, M1 ag -0.062, FXIIa inh mix -2, DAT uptake mod -0.59 and M1 antagonist 0.1.
For Cc1ccc(N2CCN(C(=O)c3ccccc3NC(=O)C3CC=CCC3C(=O)O)CC2)cc1 (stereo not given) the results were DAT uptake mod -0.07.
Screening CCOc1ccc(OCC)c(NC(=O)CN2CCC(NC(=O)c3cccc(F)c3)CC2)c1 returned FXIa mix inh 6, M1 ag 2.8, FXIIa inh mix 5, DAT uptake mod 3.3*, M1 antagonist -0.1 and D1 mod -1.2.
FC(F)(F)c1ccc(N2CCOCC2)c(Nc2nc3ccccc3n3cnnc23)c1 was read as FXIa mix inh -9, M1 ag 0.2, FXIIa inh mix -7, DAT uptake mod 0.15 and M1 antagonist 0.0064.
For CC(C)(C)C1CCC2(CC1)CC(=O)c1ccccc1O2 (stereo not given) the results were DAT uptake mod -1.5.
For CCCn1c(=O)c2ccccc2n2c(SCC(=O)c3ccccc3)nnc12 the results were FXIa mix inh 6, M1 ag 2.3, FXIIa inh mix 2, DAT uptake mod 0.19, M1 antagonist 2.5* and D1 mod 0.017.
For CS(=O)(=O)N(CC(=O)N1CCCCCC1)Cc1ccc(Cl)cc1 the results were DAT uptake mod 0.41.
For CCC(C)n1c(C)nc2c(c1=O)c1nc3ccccc3nc1n2-c1ccc2c(c1)OCCO2 (stereo not given) the results were FXIa mix inh 0, M1 ag -0.66, FXIIa inh mix -18, M1 antagonist -0.35 and D1 mod -5.3*.
CC1(c2ccccc2)NC(=O)N(CC(=O)Nc2ccc3c(c2)OCO3)C1=O (stereo not given) was read as DAT uptake mod 0.46.
CC(C)(CO)Nc1ccc([N+](=O)[O-])cc1[N+](=O)[O-] was read as DAT uptake mod -2.6*.
For Cc1cc(C2C(C#N)=C(N)SC(N)=C2C#N)c(C)s1 the results were FXIa mix inh 10, M1 ag 3.3*, FXIIa inh mix 1, M1 antagonist 0.24 and D1 mod -0.12.
`O=C(O)c1ccc(COc2ccccc2Cl)cc1` gave FXIa mix inh 6, M1 ag -0.38, FXIIa inh mix -15, DAT uptake mod 0.015, M1 antagonist 1.5 and D1 mod 0.27.
`CCN1CCN(c2ccc(NC(=O)Cc3ccccc3)cc2)CC1` gave FXIa mix inh 7, M1 ag 0.67, FXIIa inh mix 3, DAT uptake mod 0.029, M1 antagonist -0.3 and D1 mod -4.7*.
`Cc1onc(-c2ccccc2Cl)c1C(=O)N1CCN(c2ccccc2)CC1` gave FXIa mix inh 0, M1 ag -0.25, FXIIa inh mix 10, DAT uptake mod -1.4, M1 antagonist -0.0002 and D1 mod -2.4*.
For N=c1n(CCO)c2ccccc2n1CCOc1ccc(Cl)cc1Cl the results were FXIa mix inh 10, M1 ag -0.26, FXIIa inh mix 4, DAT uptake mod 3*, M1 antagonist -0.24 and D1 mod -1.8.
